This note sets out measurements from PubChem BioAssay (Tox21).

Records with an inconclusive call do not appear. The source made the active and inactive calls. Unless noted, calls follow the shape of the full dose curve.

A short description of test [1]: Nuclear factor erythroid 2-related factor 2/antioxidant responsive element (Nrf2/ARE) small molecule agonists: qHTS cell viability counter screen in human keratinocytes (AID 1919968; active = well fitted curve in the direction sought with a large enough effect in the repeat runs; an effect the other way counts as inactive or inconclusive; also: nearly all actives have a fitted effect of over 55% in size; also: potency is read from the fitted curve at half-maximal effect). The essentials:
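In human HaCaT keratinocytes stably expressing an ARE-driven luciferase, compound exposure lasted 23 h at 37 C under 5% CO2. Viable cells are quantified with a protease-based fluorogenic reagent (CellTiter-Fluor) read 1 h after addition.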
On the technique in general: In qHTS, concentration-response curves come from the screen itself.

Test [2] has as its target KiSS-1 receptor (Homo sapiens) (UniProt Q969F8). The test is described as follows: Human kisspeptin (KISS1R) small molecule agonists, calcium flux assay in KISS1R-HEK293 cells (AID 1920064; active = well fitted curve in the direction sought with a large enough effect in the repeat runs; an effect the other way counts as inactive or inconclusive). The essentials:
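Concentration-response testing used 15 concentrations in triplicate on human KISS1R-expressing HEK293 cells. Calcium-dependent fluorescence (Ex/Em 480/540) was followed kinetically for 3 min after compound transfer.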
Background: Calcium flux is commonly read through the fluorescence of an indicator in the cells.

Test [3] in a line: G protein-coupled receptor (GPCR) small molecule agonists, calcium flux assay: HEK293 wild type cell line counter screen (AID 1920065). The essentials:
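Fluorescence intensity signals activation. After overnight (18 h) culture and a 1 h calcium dye load at 37 C, compounds are added by pin tool and the plate read at 480/540 nm for 3 min in 1 s steps.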

Test [4] in a line: p53 small molecule agonists, cell-based qHTS assay with human liver microsomes (AID 1963577). The essentials: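 p53RE-bla reporter cells were pre-incubated 5 h at 37 C, then treated with compounds plus human liver microsomes (0.5 mg/mL final) and NADPH (0.5 mg/mL final) for 16 h at 37 C. Beta-lactamase activity was read by LiveBLAzer fluorescence after 2 h at room temperature.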

A short description of test [5]: p53 small molecule agonists, cell-based qHTS assay with rat liver microsomes (AID 1963578). The essentials:
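p53RE-bla cells were exposed to compounds together with rat liver microsomes (0.5 mg/mL final) and NADPH (0.5 mg/mL final) for 16 h at 37 C, then read by LiveBLAzer beta-lactamase fluorescence after 2 h at room temperature.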

Test [6] in a line: p53 small molecule agonists, cell-based qHTS assay with human liver microsomes: qHTS cell viability counter screen (AID 1963579). Also: nearly all actives have a fitted effect of over 45% in size. Also: potency is read from the fitted curve at half-maximal effect. The essentials:
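p53RE-bla cells (4,000/well) were pre-incubated 5 h at 37 C, then given compounds in DMSO plus human liver microsomes (0.5 mg/mL final) and NADPH (0.5 mg/mL final) for 16 h at 37 C. Viability was read by CellTiter-Glo luminescence.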

Test [7] is described as follows: p53 small molecule agonists, cell-based qHTS assay with rat liver microsomes: qHTS cell viability counter screen (AID 1963580). Also: nearly all actives have a fitted effect of over 45% in size. In short, it runs like this: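 Cytotoxicity counter screen: intracellular ATP measured by CellTiter-Glo luminescence in the same wells as the beta-lactamase reporter read, on HCT-116 p53RE-bla cells exposed 16 h at 37 C to compounds with rat liver microsomes and NADPH, each 0.5 mg/mL final.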

A short description of test [8]: p53 small molecule agonists, cell-based qHTS assay: qHTS cell viability counter screen (AID 1963581). Also: nearly all actives have a fitted effect of over 45% in size. In short, it runs like this:
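Luminescence from CellTiter-Glo, reflecting ATP content, serves as the cytotoxicity measure; it is taken after the 2 h reporter substrate step in HCT-116 p53RE-bla cells dosed for 16 h at 37 C.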

A short description of test [9]: p53 small molecule agonists, cell-based qHTS assay (AID 1963582; active = well fitted activation curve with a large enough effect in the signal ratio in the repeat runs, not every such curve was filed as active; the % refers to the signal ratio). In short, it runs like this: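 After plating, p53RE-bla cells sat 5 h in the incubator; compounds or DMSO vehicle were pinned in; a 16 h incubation at 37 C followed; FRET substrate was added and, 2 h later at RT, fluorescence was measured.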
In test [10] the target is 5-hydroxytryptamine receptor 2A (Homo sapiens) (UniProt P28223). Put plainly: 5-hydroxytryptamine receptor 2A (HTR2A) small molecule antagonists, cell-based qHTS assay (AID 1963586). Also: nearly all actives have a fitted effect of over 45% in size. In short, it runs like this: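 CHO cells stably expressing human HTR2A were plated for 18 h at 37 C, then loaded with calcium dye for 1 h. Compounds were preincubated 5 min at room temperature before DOI (4 nM solution) was added. Kinetic fluorescence was read for 3 min.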

The target is the same in test [11]. The test is described as follows: 5-hydroxytryptamine receptor 2A (HTR2A) small molecule agonists, cell-based qHTS assay (AID 1963587). Also: nearly all actives have a fitted effect of over 30% in size. The essentials: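 CHO cells stably expressing human HTR2A, plated 18 h, loaded with calcium dye 1 h at 37 C. Agonist mode: compounds added and intracellular calcium fluorescence recorded kinetically for 2 min at 1 sec intervals.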

The target in test [12] is Muscarinic acetylcholine receptor M1 (Homo sapiens) (UniProt P11229). The test is described as follows: Cholinergic receptor muscarinic 1 (CHRM1) small molecule agonists, cell-based qHTS assay (AID 1963589). Also: nearly all actives have a fitted effect of over 35% in size. In short, it runs like this: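 Fluorescent calcium dye reports M1 activation in stably transfected CHO cells. Compounds, 15 concentrations, added after 1 h dye loading at 37 C; kinetic reading at 1 sec intervals.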

The nature of test [13]: cAMP Responsive Elements (CRE) small molecule agonists, cell-based qHTS assay (AID 1963590). The essentials: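 Compound exposure lasted 3 h at 37 C/5% CO2 in CRE-bla HEK 293T cells grown in assay medium with 10% dialyzed FBS and 25 mM HEPES. Reporter signal came from LiveBLAzer B/G FRET substrate, 2 h, room temperature.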
The nature of test [14]: cAMP Responsive Elements (CRE) small molecule antagonists, cell-based qHTS assay (AID 1963591; active = well fitted inhibition curve with a large enough effect in the signal ratio in the repeat runs, not every such curve was filed as active; the % refers to the signal ratio). The essentials: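 Stimulation used NKH477 at a final 0.25 uM for 3 h in compound-treated CRE-bla HEK293T cells, seeded 18 h beforehand. Reporter activity was measured with LiveBLAzer B/G FRET substrate after 2 h at room temperature.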
Test [15] has as its target Beta-2 adrenergic receptor (Homo sapiens) (UniProt P07550). Put plainly: Adrenergic beta2 receptor (ADRB2) small molecule antagonists, cell-based qHTS assay (AID 1963592). Also: series mostly up to about 92 µM; nearly all actives have a fitted effect of over 50% in size. The essentials:
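Assay format: CHO-ADRB2 cells, 18-20hr seeding at 37C/5% CO2, then compound plus 1nM isoproterenol agonist mix for 0.5hr RT. Homogeneous time-resolved fluorescence cAMP detection after 1hr, expressed as 665/615 nm ratio.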

In test [16] the target is D(2) dopamine receptor (Homo sapiens) (UniProt P14416). Put plainly: Dopamine D2 receptor (DRD2) small molecule agonists, cell-based qHTS assay (AID 1963594). Also: nearly all actives have a fitted effect of over 35% in size. In short, it runs like this:
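HEK293 cells stably expressing human DRD2, pre-treated with PDE inhibitor Ro20-1724 (0.1 mM final) and compound 10 min at room temperature, then stimulated with NKH477 (200nM […]) for 30 min. cAMP read by HTRF (665/620 nm).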

Test [17] deals with Gonadotropin-releasing hormone receptor (Homo sapiens) (UniProt P30968). The test is described as follows: Human gonadotropin-releasing hormone receptor (GnRHR) small molecule agonists, calcium flux assay in GnRHR-HEK293 cells (AID 1920063). Also: nearly all actives have a fitted effect of over 35% in size. The essentials:
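Intracellular calcium rise is the read-out: engineered human GnRHR HEK293 cells, dye-loaded, are exposed to DMSO-dissolved compounds and fluorescence at Ex/Em 480/540 is tracked for 3 min.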

The target of test [18] is Muscarinic acetylcholine receptor M1 (Homo sapiens) (UniProt P11229). The test is described as follows: Cholinergic receptor muscarinic 1 (CHRM1) small molecule antagonists, cell-based qHTS assay (AID 1963588). Also: nearly all actives have a fitted effect of over 40% in size. The essentials: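 Compounds were tested at 15 concentrations in three independent runs. Dye-loaded CHRM1-CHO cells were exposed 5 min at room temperature before stimulation by acetylcholine added at 50nM. Intracellular calcium was read kinetically on FDSS for 3 min.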

The target of test [19] is Beta-2 adrenergic receptor (Homo sapiens) (UniProt P07550). The test is described as follows: Adrenergic beta2 receptor (ADRB2) small molecule agonists, cell-based qHTS assay (AID 1963593).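 Also: CHO cells stably overexpressing human ADRB2.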 In short, it runs like this: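 CHO cells stably over-expressing ADRB2 were plated overnight at 37C, then dosed with compounds plus a stimulation mix containing 100uM IBMX and 25uM Ro-20-1724 for 0.5hr at room temperature. cAMP was measured by HTRF competition, 1hr.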

For test [20], the target named is D(2) dopamine receptor (Homo sapiens) (UniProt P14416). Put plainly: Dopamine D2 receptor (DRD2) small molecule antagonists, cell-based qHTS assay (AID 1963595; active = well fitted inhibition curve with a large enough effect in the signal ratio in the repeat runs, with a control signal flat; the % refers to the signal ratio). The essentials: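 Human DRD2 antagonist qHTS measuring cAMP by HTRF. The cells are exposed to compound for 10 min, then to NKH477 (200 nM) and quinpirole (12 nM) for 30 min at RT, with Ro20-1724 (0.1 mM) present throughout.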
Chain of D(2) dopamine receptor (Homo sapiens) (P14416 whole entry, looked up): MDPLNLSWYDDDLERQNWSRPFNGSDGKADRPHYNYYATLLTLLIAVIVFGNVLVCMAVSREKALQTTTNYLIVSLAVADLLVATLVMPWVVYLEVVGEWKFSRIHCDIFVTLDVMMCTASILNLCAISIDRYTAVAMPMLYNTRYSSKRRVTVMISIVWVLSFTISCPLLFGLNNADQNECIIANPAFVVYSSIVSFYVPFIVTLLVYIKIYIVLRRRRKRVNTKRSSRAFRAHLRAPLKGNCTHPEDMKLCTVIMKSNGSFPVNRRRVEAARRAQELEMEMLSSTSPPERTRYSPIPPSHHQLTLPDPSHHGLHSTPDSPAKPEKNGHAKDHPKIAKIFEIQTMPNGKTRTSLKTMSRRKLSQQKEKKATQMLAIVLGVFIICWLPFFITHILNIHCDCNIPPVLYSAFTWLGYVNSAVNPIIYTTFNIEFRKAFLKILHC

Chain of KiSS-1 receptor (Homo sapiens) (Q969F8 whole entry, looked up): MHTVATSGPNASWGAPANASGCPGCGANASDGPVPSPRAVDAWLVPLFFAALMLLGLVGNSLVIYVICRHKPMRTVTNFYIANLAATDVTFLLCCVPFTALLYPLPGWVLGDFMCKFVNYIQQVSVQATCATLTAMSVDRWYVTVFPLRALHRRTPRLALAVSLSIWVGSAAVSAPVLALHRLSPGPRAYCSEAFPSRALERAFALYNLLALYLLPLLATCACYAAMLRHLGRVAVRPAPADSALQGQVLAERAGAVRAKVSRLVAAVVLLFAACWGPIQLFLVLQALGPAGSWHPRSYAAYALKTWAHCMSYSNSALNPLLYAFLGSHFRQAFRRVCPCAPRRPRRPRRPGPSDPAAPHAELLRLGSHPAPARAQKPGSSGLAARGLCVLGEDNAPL
Chain of Beta-2 adrenergic receptor (Homo sapiens) (P07550 whole entry, looked up): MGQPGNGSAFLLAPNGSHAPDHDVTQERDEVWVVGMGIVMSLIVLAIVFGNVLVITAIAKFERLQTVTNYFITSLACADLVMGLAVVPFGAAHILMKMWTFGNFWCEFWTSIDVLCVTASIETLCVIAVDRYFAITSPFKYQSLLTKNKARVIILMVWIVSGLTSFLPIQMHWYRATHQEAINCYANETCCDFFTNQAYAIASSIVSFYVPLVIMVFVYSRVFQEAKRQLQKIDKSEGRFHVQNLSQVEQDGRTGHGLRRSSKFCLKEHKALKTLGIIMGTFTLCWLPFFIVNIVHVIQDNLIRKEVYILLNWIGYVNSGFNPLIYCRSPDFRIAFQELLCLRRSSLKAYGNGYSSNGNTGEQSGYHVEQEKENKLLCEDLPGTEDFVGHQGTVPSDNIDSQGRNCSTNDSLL
Chain of Gonadotropin-releasing hormone receptor (Homo sapiens) (P30968 whole entry, looked up): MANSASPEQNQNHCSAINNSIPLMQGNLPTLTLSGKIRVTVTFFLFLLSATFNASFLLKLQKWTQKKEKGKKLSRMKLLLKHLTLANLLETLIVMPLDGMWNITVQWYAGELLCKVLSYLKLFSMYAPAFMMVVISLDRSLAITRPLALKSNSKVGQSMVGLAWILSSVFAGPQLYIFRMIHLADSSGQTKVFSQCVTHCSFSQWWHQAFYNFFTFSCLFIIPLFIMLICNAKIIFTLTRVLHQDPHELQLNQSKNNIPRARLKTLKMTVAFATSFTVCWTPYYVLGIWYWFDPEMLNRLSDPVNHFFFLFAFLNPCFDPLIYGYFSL
Chain of 5-hydroxytryptamine receptor 2A (Homo sapiens) (P28223 whole entry, looked up): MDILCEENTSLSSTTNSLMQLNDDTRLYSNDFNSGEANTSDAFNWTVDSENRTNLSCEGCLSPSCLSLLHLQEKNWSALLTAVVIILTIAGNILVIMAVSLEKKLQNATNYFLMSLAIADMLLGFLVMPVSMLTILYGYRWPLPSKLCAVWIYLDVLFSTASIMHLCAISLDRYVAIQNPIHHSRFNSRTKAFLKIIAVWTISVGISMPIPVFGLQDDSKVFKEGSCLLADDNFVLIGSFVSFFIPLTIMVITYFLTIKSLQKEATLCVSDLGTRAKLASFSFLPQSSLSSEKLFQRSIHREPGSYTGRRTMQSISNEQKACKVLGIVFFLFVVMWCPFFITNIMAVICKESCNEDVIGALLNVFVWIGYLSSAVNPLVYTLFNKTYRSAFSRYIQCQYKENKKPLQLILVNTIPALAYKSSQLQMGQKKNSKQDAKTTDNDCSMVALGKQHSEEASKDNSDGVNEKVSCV
Chain of Muscarinic acetylcholine receptor M1 (Homo sapiens) (P11229 whole entry, looked up): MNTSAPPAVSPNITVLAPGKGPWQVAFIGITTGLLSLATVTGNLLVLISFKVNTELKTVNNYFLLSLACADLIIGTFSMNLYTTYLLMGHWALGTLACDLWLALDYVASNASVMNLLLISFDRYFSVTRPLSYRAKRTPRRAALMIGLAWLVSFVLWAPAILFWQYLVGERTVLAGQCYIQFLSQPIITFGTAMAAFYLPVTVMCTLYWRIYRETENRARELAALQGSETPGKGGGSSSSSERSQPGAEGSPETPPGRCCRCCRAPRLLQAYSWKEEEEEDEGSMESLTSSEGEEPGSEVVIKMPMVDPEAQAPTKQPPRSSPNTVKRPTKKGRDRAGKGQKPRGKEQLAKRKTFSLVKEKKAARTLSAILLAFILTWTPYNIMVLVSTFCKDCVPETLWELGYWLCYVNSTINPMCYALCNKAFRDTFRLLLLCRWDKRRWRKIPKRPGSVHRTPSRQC

Take `COc1ccc(C=O)cc1O`: the Potency result in test [1], in test [2], in test [3], in [4], in test [5] and in test [6] was “inactive” in each case. Moreover, the Potency result in test [7], in [8], in test [9], in [10], in test [11] and in test [12] was “inactive” throughout. Further, the Potency entry in test [13], in test [14], in [15] and in [16] was “inactive” in each case.

`CN(C)CCc1c[nH]c2cccc(O)c12`: the Potency entry in test [1], in test [17], in test [3], in test [4], in test [5] and in test [6] was “inactive” each time. Moreover, the Potency entry in test [18], in [12], in test [13] and in test [14] was “inactive” in each case.

For the molecule `CC[C@]1(O)CC[C@H]2[C@@H]3CCC4=CCCC[C@@H]4[C@H]3CC[C@@]21C`, the Potency entry in [1], in [2], in test [3], in [4], in test [5] and in [6] was “inactive” in each case. Moreover, the Potency result in test [7], in test [8], in test [13], in [14], in test [15] and in test [19] was “inactive” each time. Also, the Potency entry in test [16] and in test [20] was “inactive” throughout.

As to `C[C@]12CC[C@H]3[C@@H](CCC4=CC(=O)CC[C@@H]43)[C@@H]1CC[C@@H]2OC(=O)CCC1CCCCC1`, the Potency entry in test [1], in [17], in test [3], in [4], in test [5] and in [6] was “inactive” throughout. For the same molecule, the Potency entry in test [7], in test [8], in test [10], in test [11], in [18] and in test [12] was “inactive” throughout. The Potency result in [13], in test [14], in test [15] and in test [16] was “inactive” throughout.

Take `COP(=S)(OC)Oc1cc(Cl)c(Br)cc1Cl`: the Potency result in [1], in test [17], in test [3], in test [7], in test [8] and in test [10] was “inactive” throughout. For the same molecule, the Potency entry in [11], in test [18], in test [12], in test [14], in test [15] and in test [19] was “inactive” throughout. For the same molecule, the Potency entry in test [16] and in test [20] was “inactive” throughout. For the same molecule, the Potency in test [6] was 45.8 µM (active).

Consider `CC(C)[C@H](C(=O)OC(C#N)c1cccc(Oc2ccccc2)c1)c1ccc(OC(F)F)cc1` (stereo not given in full), for which the Potency entry in test [1], in test [17], in test [3], in test [4], in test [5] and in [6] was “inactive” throughout. For the same molecule, the Potency result in test [7], in test [8], in test [9], in test [11], in [18] and in test [12] was “inactive” each time. Moreover, the Potency entry in test [14], in test [15], in test [19], in test [16] and in test [20] was “inactive” in each case.

For `COP(=O)(OC)SCn1c(=O)oc2cc(Cl)cnc21`, the Potency result in test [1], in [2], in test [3], in test [4], in [10] and in test [11] was “inactive” each time. Besides, the Potency entry in test [18], in test [12], in [15], in test [19], in test [16] and in test [20] was “inactive” in each case.

For `NC(=S)C(N)=S`, the Potency entry in test [1], in test [2], in test [3], in [5], in test [6] and in [7] was “inactive” each time. For the same molecule, the Potency result in test [8], in test [9], in [10], in [11], in test [18] and in [12] was “inactive” in each case. Further, the Potency entry in [13], in [14], in test [16] and in test [20] was “inactive” throughout.

Consider `O=[N+]([O-])c1ccc(Cl)c(Cl)c1Cl`, for which the Potency result in test [1], in test [17], in test [3], in test [4], in test [5] and in test [6] was “inactive” in each case. For the same molecule, the Potency result in test [8], in test [9], in test [10], in test [11], in [18] and in [12] was “inactive” throughout. Also, the Potency result in test [13], in test [14], in test [15], in test [16] and in test [20] was “inactive” throughout.

For the molecule `CC(=O)[O-].CC(=O)[O-].O.O.[Cd+2]`, the Potency in test [1] was 42.7 µM (active).

In the case of `CC1CCCC1`, the Potency entry in test [1] is “inactive”.
